Shown are actives, neighbours in structure and some others; about 8.1% of the full set was active somewhere.
KB-3-1 cytotox: kills parental KB-3-1 adenocarcinoma cells. 400,000 tested, 1.4% active. AID 1347075. KB-3-1 viability, CellTiter-Glo ATP luminescence, 72 h. Potency, µM (doses to about 46.1 µM), usual class: cytotoxic; note: nearly all actives have a fitted effect of over 60% in size
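Parental KB-3-1 viability, qHTS format: 72 h compound exposure, 37 °C; CellTiter-Glo; media-only wells and DMSO plates as controls; concentration-effect fits on corrected data.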
KB-V1 MDR tox: kills drug-selected multidrug resistant KB-V1 cells. Potency, µM (titrated, usually from 46.1 µM), usual class: cytotoxic. KB-V1 MDR cells viability, CellTiter-Glo, 72 h. 400,000 tested, 3.4% active; note: nearly all actives have a fitted effect of over 60% in size
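Readout: CellTiter-Glo luminescence, 10 min after addition. Cells: KB-V1 MDR subline, 72 h at 37 degrees C with compound. Analysis: corrected, normalized data fitted to concentration-effect curves.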
MCF10A rerep: induces DNA re-replication in MCF 10a normal breast cells. MCF 10A DNA re-replication, Hoechst nuclear intensity, 48 h. Potency, µM (series often up to 46.1 µM), hits mostly activators. AID 624296. 350,000 tested, 2.9% active; note: nearly all actives have a fitted effect of over 50% in size
SW480 rerep: induces DNA re-replication in SW480 colon adenocarcinoma cells; SW480 DNA re-replication, Hoechst DNA content imaging, 48 h; 340,000 tested, 1.8% active; Potency, µM (highest dose often 46.1 µM), actives largely listed as activators; note: nearly all actives have a fitted effect of over 55% in size
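DNA re-replication was detected as more nuclei of elevated Hoechst intensity after 48 hr exposure to compound (23 nL pinned per well of 250 cells).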
ELG1 DNA repair: inhibitors of ELG1-dependent DNA repair in HEK293T cells; HEK293T ELG1-luciferase reporter, luminescence, 16 h; DNA damage induced by 5-fluorouridine; Potency, µM (series often up to 46.1 µM), actives largely listed as inhibitors; 330,000 tested, 2.3% active; AID 504467; note: nearly all actives have a fitted effect of over 55% in size
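Luminescence from the luciferase reporter, measured 30 min after ONE-Glo reagent at room temperature, was the read-out. Beforehand, 2,000 cells per well were exposed for 16 hr at 37 °C to 5-fluorouridine together with compound or vehicle.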
ELG1 FLuc counter: luciferase inhibition in cell-free luciferin readout for ELG1 hits; shares compounds with ELG1 DNA repair; 350 tested, 3% active; cell-free firefly luciferase luminescence counter-screen, ViewLux; Potency, µM (top dose mostly 46.1 µM), usual class: inhibitors; AID 624247
ELG1-Luc inh: inhibits ELG1-dependent DNA repair in HEK293T cells, confirmed; Potency, µM (titrated, usually from 46.1 µM), hits mostly inhibitors; HEK293T ELG1-luciferase levels, luminescence; cells co-treated with 5-fluorouridine; shares compounds with ELG1 DNA repair; AID 624248; 670 tested, 68% active; note: nearly all actives have a fitted effect of over 55% in size
ELG1 MMS Luc: inhibits ELG1-dependent repair under MMS stimulation in HEK293T cells | shares compounds with ELG1 DNA repair | HEK293T luciferase-tagged ELG1 level, MMS stimulated | Potency, µM (doses to about 46.1 µM), usual class: inhibitors | 670 tested, 53% active | AID 624249; note: nearly all actives have a fitted effect of over 60% in size
ELG1 5FU viab: confirmation of ELG1 repair inhibitors: viability with 5FU; cell viability with 5-FU, ELG1-dependent repair; 670 tested, under 10 active; shares compounds with ELG1 DNA repair; AID 624250; Potency, µM (series often up to 46.1 µM), usual class: cytotoxic;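 note: ELG1-luc HEK293T cells cotreated with 5-fluorouridine at 10 µM final; viability measured 16 h after compound addition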
ELG1 MMS cell: confirmation of ELG1 repair inhibitors: viability with MMS; shares compounds with ELG1 DNA repair; Cell viability with MMS, ELG1-dependent DNA repair; Potency, µM (titrated, usually from 46.1 µM), actives largely listed as cytotoxic; 670 tested, 33% active;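 note: ELG1-luc HEK293T cells co-treated with 10 µM MMS; viability read 16 h after compound addition; nearly all actives have a fitted effect of over 60% in size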
ELG1 unstim viab: counter-screen for ELG1 repair inhibitors: unstimulated cell viability; shares compounds with ELG1 DNA repair; cell viability counter-screen, unstimulated, luminescence; Potency, µM (top dose mostly 45.9 µM), usual class: cytotoxic; 900 tested, 8% active; AID 624252;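 note: compound exposure lasted 16 hours before reading; nearly all actives have a fitted effect of over 55% in size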
FLuc biochem: counter-screen for ELG1 repair inhibitors: firefly luciferase inhibition; 350 tested, 10% active; shares compounds with ELG1 DNA repair; Potency, µM (series often up to 57.5 µM), actives largely listed as inhibitors; purified firefly luciferase, luminescence counter-screen
Hits are given with their value; – = inactive; ? = inconclusive; · = no result given. Calls come from the whole dose curve; as a rule, active = well fitted curve in the direction sought with a large enough effect; inconclusive = small, poorly fitted or top-dose-only effect, or another doubt; inactive = no such curve, though single readings can be large; an effect the other way counts as inactive or inconclusive.

SMILES	KB-3-1 cytotox	KB-V1 MDR tox	MCF10A rerep	SW480 rerep	ELG1 DNA repair	ELG1-Luc inh	ELG1 MMS Luc	ELG1 5FU viab	ELG1 MMS cell	ELG1 unstim viab	others
COc1ccc(-c2cc3cc(F)ccc3cn2)cc1	–	–	–	–	?	·	·	·	·	–
CCOC(=O)c1c(C)nc2sc3c(=O)n(-c4ccc(OC)cc4)cnc3c2c1-c1ccc(OC)cc1	–	–	–	–	–	1.26µM	–	–	–	–	ELG1 FLuc counter=–;FLuc biochem=–
CN(C(=O)c1ccc(N2CCOCC2)c([N+](=O)[O-])c1)C1CCCCC1	–	–	–	–	–	·	·	·	·	·
O=C(Nc1nc(-c2ccccn2)cs1)c1ccc(S(=O)(=O)N2CCCCC2)cc1	·	·	·	·	0.65µM	36µM	26µM	–	36µM	?	ELG1 FLuc counter=?;FLuc biochem=–
COc1ccc(-c2cc(C(F)(F)F)n3ncc(C(=O)NCC4CCCO4)c3n2)cc1OC (configuration not stated)	–	–	?	–	0.58µM	0.89µM	–	?	–	–	ELG1 FLuc counter=–;FLuc biochem=–
Cc1ccc(S(=O)(=O)NCc2ccc(C(=O)N3CCN(c4ccc([N+](=O)[O-])cc4)CC3)cc2)cc1	?	?	–	–	2.3µM	7.9µM	1.6µM	–	1.8µM	?
CCN(CC)Cc1c(O)ccc2c([N+](=O)[O-])c(C)n(-c3ccc(OC)cc3)c12	?	–	–	–	2.3µM	4µM	?	–	–	–
Cc1ccc(S(=O)(=O)NCCC(=O)N2CCN(C/C=C/c3ccccc3)CC2)cc1	–	–	–	–	–	·	·	·	·	·
Cc1cc(C)cc(NC(=O)CCC(=O)N2CCSc3ccccc32)c1	–	–	?	?	–	·	·	·	·	·
CC(=O)CSc1ncnc2sc3c(c12)CCCC3	–	–	–	–	–	·	·	·	·	·
Cc1[nH][nH]c(=O)c1N=Nc1ccccc1Cl	?	?	–	–	–	·	·	·	·	·
COc1ccc(OC)c(NC(=O)c2ccc3c(=O)n(CCc4ccccc4)c(=S)[nH]c3c2)c1	–	?	–	–	1.5µM	?	0.56µM	–	0.63µM	?
O=C(Nc1cccc(NC(=O)c2cccc([N+](=O)[O-])c2)n1)c1cccc([N+](=O)[O-])c1	–	–	–	–	2.1µM	?	–	–	?	?
CC1=C(C(=O)OCc2ccc3c(c2)OCO3)C(c2ccc(Cl)cc2)NC(=O)N1 (configuration not stated)	?	11.6µM	?	–	0.231µM	0.199µM	0.889µM	–	?	?	ELG1 FLuc counter=?;FLuc biochem=–
COc1cccc(-c2noc(C3CCCN(C(=O)c4ccccc4OC)C3)n2)c1 (configuration not stated)	–	–	–	–	?	·	·	·	·	·
COc1ccc(-c2sc3cc4c(cc3c2C#Cc2cncn2C)OCO4)cc1	–	–	–	–	–	·	·	·	·	·
Cc1csc2ncnc(NCCc3ccccn3)c12	?	–	–	?	1.46µM	?	1.58µM	–	2.23µM	?
COc1ccc(CNC(=O)C(c2ccc(C)o2)N(Cc2cccs2)C(=O)Cc2cccs2)cc1 (configuration not stated)	?	14.6µM	?	–	20.6µM	11.2µM	?	–	–	?	ELG1 FLuc counter=–;FLuc biochem=–

Screening data deposited in PubChem by National Center for Advancing Translational Sciences (NCATS).
